The results in this text go back to PubChem BioAssay AID1722 (National Center for Advancing Translational Sciences (NCATS), 2009).

Fewer than 10 of roughly 290,000 compounds were called active. Calls come from the whole dose curve. Not all results are given here.

Sequence of Pyruvate kinase (Leishmania mexicana) (Q27686 whole entry, looked up): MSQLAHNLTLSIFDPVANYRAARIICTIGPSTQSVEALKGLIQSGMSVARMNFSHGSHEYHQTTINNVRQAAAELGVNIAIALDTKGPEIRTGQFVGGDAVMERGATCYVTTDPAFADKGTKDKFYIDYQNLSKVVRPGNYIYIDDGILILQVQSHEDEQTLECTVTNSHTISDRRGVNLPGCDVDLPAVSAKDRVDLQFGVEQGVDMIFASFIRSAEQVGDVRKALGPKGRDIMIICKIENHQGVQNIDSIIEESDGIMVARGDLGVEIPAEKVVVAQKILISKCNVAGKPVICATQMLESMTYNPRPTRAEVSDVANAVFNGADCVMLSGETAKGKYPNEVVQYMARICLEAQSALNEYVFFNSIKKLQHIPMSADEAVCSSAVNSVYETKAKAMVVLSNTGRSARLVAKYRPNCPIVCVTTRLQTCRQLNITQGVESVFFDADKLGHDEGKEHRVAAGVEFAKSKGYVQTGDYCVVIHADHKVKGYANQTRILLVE

This experiment deals with Pyruvate kinase (Leishmania mexicana) (UniProt Q27686). The experiment can be described thus: qHTS Assay for Activators of Leishmania Mexicana Pyruvate Kinase (LmPK). The following applies: purified LmPK, Kinase-Glo ATP luminescence, 1 h; series mostly up to 57.5 µM. The text has this:
NIH Chemical Genomics Center [NCGC] Malcolm Walkinshaw, Hugh Morgan, Linda Gilmore University of Edinburgh, UK MLPCN Grant: 1 R03 MH085697-01 NCGC Assay Overview: Pyruvate kinase (L. Mexicana) (LmPK) enzyme was supplied as a highly purified (>95% pure) sulphate-free preparation from University of Edinburgh, UK and assayed for its ability to generate ATP from ADP using phosphoenolpyruvate (PEP) as a substrate. ATP generation was detected in a coupled reaction by luciferase-mediated luminescence, an ATP-dependent process. Pyruvate kinase substrates, PEP and ADP, were present in the assay at Km and approximately 10-fold below Km respectively. The enzyme was assayed at an intermediate level of activity to screen for both inhibitors and activators.
NCGC Assay Protocol Summary: Three uL of enzyme mix (kept on ice) in assay buffer (50 mM Imidazole pH7.2, 50 mM KCl, 7 mM MgCl2, 0.01% Tween 20, 0.05% BSA) containing PEP (0.5 mM final concentration) and LmPK (0.1 nM final concentration) was dispensed into white solid bottom 1,536 well microtiter plates. 23 nL of compound were delivered by a pin tool and 1 uL of ADP mix in assay buffer (r.t; 0.1 mM final ADP concentration) was added. Plates were incubated at room temperature for 1 hour. Two uL of detection mix (Kinase-Glo, Promega; at 4 degree Celsius protected from light) was added and luminescence read by a ViewLux (Perkin Elmer) at 1 second exposure/plate. Data were normalized to the uninhibited and AC100 inhibition (no enzyme). To monitor activation, the first column contained a five-fold concentration of LmPK (0.5 nM).
A general note: qHTS replaces the single test concentration by a dilution series.
For `O=C(/C=C/c1ccccc1)c1ccccc1O`, the result was inactive.

Consider `Cc1nc(-c2ccc(NC(=O)c3cccs3)cc2)cs1`, for which the compound was classed as inactive.

`CCN(CC)c1ccc2oc(=O)c(C)nc2c1`: the compound was classed as inactive.

Turning to `S=c1[nH]ccn1-c1ccc(Cl)cc1`, the call was inactive.

With `N=c1oc2ccccc2cc1C(=O)N/N=C/c1ccccc1`, the result was inactive.

In the case of `COc1cccc(C(=O)Nc2ccc(N3CCCC3)cc2)c1`, the result was inactive.

For `COc1ccc(C(=O)Nc2ccccc2C(=O)N/N=C/c2ccccc2OC)cc1`, the call was inactive.

Consider `O=C(O)/C=C/C(=O)NNc1ccc([N+](=O)[O-])cc1`, for which the compound was called inactive.

For the compound `Clc1ccc2nc(CSc3ccccc3)cn2c1`, the call was inactive.

For `C/C(=N\NC(=O)OC(C)(C)C)c1ccc[nH]1`, the result was inactive.

Regarding `Cn1c(-c2sc3cc(C(F)(F)F)cnc3c2-c2ccccc2)n[nH]c1=S`, the compound was classed as inactive.

For the compound `COc1ccc(-c2cn3ccc(C)cc3n2)cc1`, the call was inactive.

As to `Cc1cnc(NC(=O)c2ccccn2)s1`, the call was inactive.

Turning to `S=c1[nH]nc(-c2cc(-c3ccsc3)n[nH]2)n1-c1ccccc1`, the result was inactive.

Take `COc1ccc(C2=Nc3cc(C)ccc3OC2)cc1`: the outcome was inactive.

Turning to `NC(=O)Cc1ccc2sc(-c3ccccc3)nc2c1`, the compound was called inactive.

`CCc1ccc2nc3sc(C(=O)Nc4nnc(CC)s4)c(N)c3cc2c1`: the call was inactive.

As for `COc1cccc(C(=O)Nc2ccc(NC(=O)c3ccco3)cn2)c1`, the result was inactive.

In the case of `Cc1csc(NC(=O)Nc2ccccc2[N+](=O)[O-])n1`, the call was inactive.

As to `O=[N+]([O-])c1ccc2nc(-c3ccccn3)[nH]c2c1`, the outcome was inactive.

On to `CCOc1cnc(C(=O)NNC(=O)c2ccccc2Br)o1`, for which the result was inactive.

On to `c1ccc(CN=C2Nc3ccccc3CS2)nc1`, for which the result was inactive.

With `C=CCn1c(-c2ccccc2OCC)n[nH]c1=S`, the outcome was inactive.

As to `COc1ccc(C(=O)Nc2ccccc2C(=O)N/N=C/c2ccc(O)c(OC)c2)cc1`, the outcome was inactive.

Take `CCOc1ccc(C(=O)Nc2cccc(SC)c2)cc1`: the result was inactive.

Regarding `O=C(Nc1ccc2c(c1)OCCO2)c1cnccn1`, the outcome was inactive.

On to `C=CCNC(=S)N1CCN(CCN=Cc2c(C)[nH]n(-c3ccc([N+](=O)[O-])cc3)c2=O)CC1`, for which the compound was classed as inactive.

Take `Cc1ccc(-n2[nH]c(C)c(/C=N/N3C(=O)c4cccc5cccc(c45)C3=O)c2=O)cc1`: the compound was called inactive.

Take `Cc1ccc(C)c2c1cc(C)c1nnc(SCC(=O)Nc3cccc(C(=O)O)c3)n12`: the outcome was inactive.

Turning to `Cc1ccc(NCc2n[nH]c(=S)n2-c2ccccc2)cc1Cl`, the outcome was inactive.

Turning to `COc1cccc(/C=N\NC(=O)C2=NNC(=O)C2C)c1O` (stereo not given), the compound was classed as inactive.

For `S=c1[nH]nc(-c2cccs2)n1/N=C/c1cccs1`, the compound was classed as inactive.

For `CSC1=N/C(=C\C=C\c2cccs2)C(=O)S1`, the call was inactive.

Consider `O=C(Nc1ccccc1)c1ccc2c(c1)OCO2`, for which the outcome was inactive.

Regarding `CCc1cc(-c2n[nH]c(=S)n2CC(C)C)cs1`, the compound was classed as inactive.

Take `Cc1[nH]n(-c2ccc([N+](=O)[O-])cc2)c(=O)c1C=NCCN1CCN(C(=O)c2ccccc2F)CC1`: the outcome was inactive.

Take `Cc1cc(C(=O)N/N=C/c2ccc(N3CCOCC3)cc2)c(C)o1`: the compound was classed as inactive.

Turning to `O=C(Nc1nc2ccccc2s1)c1ccc2c(c1)OCO2`, the compound was called inactive.

Consider `O=C(Nc1ccccc1)Nc1ccccc1C(=O)NCc1ccco1`, for which the outcome was inactive.

Regarding `Cn1cccc1C(=O)Nc1nccs1`, the compound was classed as inactive.

Consider `O=c1c2ccccc2ncn1/N=C/c1ccccc1`, for which the call was inactive.

With `C=CCn1c(C)cc(C2=NNC(=NCC)SC2)c1C`, the outcome was inactive.

For `c1c2c(cc3sc(N4CCCCC4)nc13)OCCO2`, the compound was classed as inactive.

Turning to `O=C1/C(=C/c2cccs2)CCc2ccccc21`, the compound was classed as inactive.

Take `Clc1ccc(-c2cc(-c3ccccn3)on2)c(Cl)c1`: the compound was called inactive.

For `O=C1CSC(=S)N1/N=C/c1ccc(O)c([N+](=O)[O-])c1`, the result was inactive.

Take `COc1ccc(OC)c(-n2c(-c3ccn[nH]3)n[nH]c2=S)c1`: the compound was classed as inactive.

In the case of `CCn1c(CSCc2c(Cl)cccc2Cl)n[nH]c1=S`, the result was inactive.

Turning to `O=C(/C=C/c1ccc2c(c1)OCCO2)c1ccc(O)cc1`, the result was inactive.

With `Cc1ccc(F)c(NC(=O)CCc2ccccc2)c1`, the compound was classed as inactive.

In the case of `COc1ccc(C(=O)/C=C/Nc2ccccn2)cc1`, the compound was called inactive.

Consider `Cn1cc([N+](=O)[O-])c(C(=O)Nc2ccc3c(c2)OCCO3)n1`, for which the call was inactive.

For `c1ccc2[nH]c(-c3nc4ccccc4[nH]3)nc2c1`, the compound was called inactive.

As for `CC(=O)Oc1ccccc1C(=O)Nc1ncc([N+](=O)[O-])s1`, the compound was classed as inactive.

With `O=C(c1ccc(F)cc1)n1c(=S)nc2ccccn21`, the result was inactive.

As to `C/C(=N\NC(=O)CC(C)C)c1c(C(F)(F)F)[nH]n(-c2nc3ccccc3s2)c1=O`, the compound was called inactive.

Turning to `c1ccc(-c2noc(-c3cccs3)n2)nc1`, the result was inactive.

`Cc1ccc(-c2nc3ccccc3[nH]2)cc1N`: the result was inactive.

`CCCCC(CC(C)O)c1n[nH]c(=S)n1-c1ccccc1` (stereo not given): the compound was called inactive.

As to `COc1ccc(C(=O)Nc2ccc(F)cc2F)cc1`, the call was inactive.

Turning to `Nc1ncc(-c2cc3ccccc3oc2=O)s1`, the result was inactive.

As to `CN(C)CCCSc1ccccc1NC(=O)/C=C/c1ccccc1`, the compound was classed as inactive.

As for `COc1ccccc1-n1c(-c2cc(-c3ccco3)[nH]n2)n[nH]c1=S`, the call was inactive.

On to `COCn1c(COc2ccccc2)nc2ccccc21`, for which the call was inactive.

With `N/C(=N\OC(=O)CCC1CCCCC1)c1ccccn1`, the outcome was inactive.

`CCCc1cc(-c2n[nH]c(=S)n2Cc2ccccc2)cs1`: the call was inactive.

Regarding `O=C(OC1CCOC1=O)c1ccc(-c2nc3ccccc3s2)s1` (stereo not given), the compound was classed as inactive.

Take `COc1cccc(C(=O)c2cc3ccc(O)cc3oc2=O)c1`: the compound was classed as inactive.

As to `COc1cccc(-c2nc3cc(C)ccc3o2)c1`, the compound was called inactive.

`C=CCn1c(-c2ccc3[nH]c(C)c(C)c3c2)n[nH]c1=S`: the compound was called inactive.
